Four molecules from PubChem BioAssay can be followed below.

Where “and” joins values, the source holds several entries; their conditions need not be identical. Equal values may be shown once. Calls of active or inactive are those of the source.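 The calls were made as follows, unless noted: active = z-score of at least 1.8 in each of two replicates, scored against plate mean and spread of sample wells; inactive = the rest.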

A short description of assay [1]: P. berghei load reduction in hepatocytes – cell-based, HepG2, luciferase luminescence, HepG2 viability, primary screen (AID 624349; in the data active = parasite load remaining mostly below about 12%, no sharp cut-off; inactive = mostly above about 10%;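 also: 100% = mean of DMSO negative control wells on the same plate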). The note with it: P. berghei liver stage in HepG2, luciferase luminescence, concentration not given here; parasite load remaining: stronger effect = lower value; viability: measured here: HepG2 viability without parasites.
Assay [2] in a line: Wnt pathway potentiators raising nuclear beta-catenin – imaging, WNT3A-conditioned medium, mouse C2C12, NPC library, primary screen (AID 1117326; in the data active = nuclear beta-catenin stimulation mostly above about 4.2%, no sharp cut-off; inactive = mostly below about 10%). Conditions: stronger effect = higher value.
Assay [3] in a line: stimulators of insulin release from INS-1E, primary screen, cell-based, 5 mM glucose, NPC library (AID 1117329;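 active = compound raises insulin release from rat beta cells at 5 mM glucose, no numeric limit stated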). The note with it: rat INS-1E insulin secretion, at 10 µM, stronger effect = higher value.
The nature of assay [4]: growth inhibition of GSK3B-pretreated HCT116 cells – cell-based, CellTiter-Glo, 0.2 to 20 µM (AID 1117336;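 active = compounds lowering colon cancer cell viability after pretreatment blocking the GSK3B kinase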). The note with it: HCT116 viability after GSK3B inhibitor, at 20 µM, stronger effect = higher value. For orientation: ATP-based viability assays read luminescence as a measure of living cells.
The nature of assay [5]: inhibition of endothelial tube formation, primary screen, imaging, VEGF stimulated, CD31 staining, tube area, NPC library (AID 1117340;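 active = compound that reduces growth-factor-driven endothelial tube area in a mixed cell culture, no cutoff stated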). The note with it: VEGF-stimulated ADSC/ECFC co-culture, at 10 µM, stronger effect = higher value.
Assay [6] can be described thus: GLP1 release stimulators, primary, NCI-H716, NPC library (AID 1117341;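 active = compound raises GLP1 secretion from the human gut endocrine cells, with no numeric limit stated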). Conditions: NCI-H716 cells, at 10 µM, stronger effect = higher value.
Assay [7] is described as follows: HCT116 colon cancer cell growth inhibition, primary screen, CellTiter-Glo luminescence, NPC library (AID 1117342;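 active = compounds that lower survival of HCT116 colon cancer cells in the luminescence readout, no numeric limit stated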). The note with it: at 20 µM (top of the series).
The nature of assay [8]: reduced SW480 viability measured with CellTiter-Glo, NPC library, primary (AID 1117343;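 active = compounds that lower viability of the colon cancer cells in the luminescence readout, with no numeric limit stated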). Conditions: CellTiter-Glo luminescence; at 20 µM (top of the series).
Assay [9] is described as follows: NPC library primary testing for decreased DLD-1 cell viability via CellTiter-Glo (AID 1117346;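 active = compounds that lower survival of DLD-1 colon cancer cells in the luminescence readout, no cutoff given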). Conditions: DLD-1 viability, CellTiter-Glo luminescence; at 20 µM (top of the series).
Assay [10] can be described thus: EMT-state selective cytotoxicity in co-culture – imaging, PC-3E GFP, TEM4-18 mCherry, primary screen (AID 1345086;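 active = compounds killing one labelled cell type while sparing the other, by normalised counts and ratio limits, not self-fluorescent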;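 as to all read-outs here: cells exposed to compound for 72 h before imaging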;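 as to red/green cell ratio (normalised): normalised mesenchymal count divided by normalised epithelial count so high means epithelial killing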). The note with it: PC-3E GFP / TEM4-18 mCherry co-culture, imaging cell counts, at 1 µM; for red/green cell ratio (normalised): actives lie on both sides.
Assay [11] relates to Aerobactin synthetase IucA (Klebsiella pneumoniae hvKP1). In words: IucA enzyme inhibition, primary screen, biochemical, Spectrum library (AID 1346200; call rule not given here;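 also: 100% = wells without compound and 0% = wells lacking enzyme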). The note with it: malachite green pyrophosphate, A620, at 8 µM, stronger effect = lower value.
A short description of assay [12]: viability loss with induced miR-34 in A549 – imaging, A549 dox-inducible miR-34, nuclei and caspase counts, primary screen (AID 1347080;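 active = compounds whose cell count with miR-34 switched on is under 0.7 times the count with it off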). Conditions: A549 miR-34 inducible, Hoechst nuclei count, 48 h.
For assay [13], the target named is NAD(+) hydrolase SARM1 (Homo sapiens) (UniProt Q6SZW1). As to the kind of experiment: blocking NAD cleavage by SARM1 SAM-TIR – cell lysate, NAD-Glo luminescence (AID 1508614;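 active = compound whose remaining NAD level is above about 45 nM, limit read from the data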;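 also: higher remaining NAD means stronger inhibition of SARM1 NADase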). The note with it: SAM-TIR HEK293T lysate NADase, at 1 µM, stronger effect = higher value.
Assay [14] concerns the target Mitogen-activated protein kinase 7 (Homo sapiens) (UniProt Q13164). In words: Gal4-ERK5 driven luciferase induction – cell-based, HTS, primary screen (AID 1508626;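 active = luciferase signal above three times the same-plate solvent-only control wells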;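 also: luciferase driven by Gal4-ERK5 fusion binding five Gal4 sites before minimal TATA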). The note with it: HeLa Gal4-ERK5 transactivation, 18 h, at 5 µM, stronger effect = higher value.
Assay [15] in a line: galactose survival enhancers in mitochondrial complex I cybrids – cell-based, galactose medium, ATP luminescence, primary screen (AID 1645843).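 Also: positive z means more ATP and so rescue of galactose-driven cybrid death.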 Conditions: complex I mutant cybrid cells, 72 h, stronger effect = higher value.
A short description of assay [16]: MELAS cybrid and Rieske KO viability enhancers – cell-based, MELAS cybrids, Rieske KO mouse fibroblasts, CellTiter-Glo, primary screen (AID 1508586;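 active = mean z-score across replicates of 1.96 or higher in either the MELAS or the Rieske mutant cell line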;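 also: z relative to plate mean and SD of compound and empty wells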). The note with it: low glucose.
[17] abbreviates: measured here: epithelial PC-3E GFP cell survival.
Where [18] appears, read: measured here: mesenchymal TEM4-18 mCherry cell survival.
[19] abbreviates: measured here: relative caspase fold change +Dox/-Dox.
Where [20] appears, read: measured here: total cells with miR-34 induction, stronger effect = lower value.
[21] abbreviates: measured here: total cells without miR-34 induction.
[22] abbreviates: MELAS cybrid survival, CellTiter-Glo 48 h, stronger effect = higher value.
Setting [23] is: Rieske KO mouse fibroblast survival, CellTiter-Glo 72 h.

Chain of Mitogen-activated protein kinase 7 (Homo sapiens) (Q13164 whole entry, looked up, the tested form may be a part): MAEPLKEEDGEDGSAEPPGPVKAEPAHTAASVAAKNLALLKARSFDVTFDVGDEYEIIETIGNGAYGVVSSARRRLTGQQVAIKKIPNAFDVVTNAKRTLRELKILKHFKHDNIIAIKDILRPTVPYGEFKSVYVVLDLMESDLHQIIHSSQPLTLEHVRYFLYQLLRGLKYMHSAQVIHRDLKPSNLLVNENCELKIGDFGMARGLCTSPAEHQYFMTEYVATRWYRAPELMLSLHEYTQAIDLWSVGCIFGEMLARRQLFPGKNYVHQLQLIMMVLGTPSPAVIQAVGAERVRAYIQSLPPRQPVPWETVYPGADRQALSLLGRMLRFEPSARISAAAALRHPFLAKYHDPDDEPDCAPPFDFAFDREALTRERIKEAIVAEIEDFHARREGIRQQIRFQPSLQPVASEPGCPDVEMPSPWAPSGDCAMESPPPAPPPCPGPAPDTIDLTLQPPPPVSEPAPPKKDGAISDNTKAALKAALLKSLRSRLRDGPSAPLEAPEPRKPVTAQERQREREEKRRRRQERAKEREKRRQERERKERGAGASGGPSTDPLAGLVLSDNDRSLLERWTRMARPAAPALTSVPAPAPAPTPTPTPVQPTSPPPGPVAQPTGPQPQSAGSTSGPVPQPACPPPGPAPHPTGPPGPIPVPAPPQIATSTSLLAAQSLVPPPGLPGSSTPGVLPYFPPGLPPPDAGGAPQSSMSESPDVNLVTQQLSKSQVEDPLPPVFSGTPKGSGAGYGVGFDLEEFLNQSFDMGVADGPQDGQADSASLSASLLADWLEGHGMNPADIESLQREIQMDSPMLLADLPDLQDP
Chain of NAD(+) hydrolase SARM1 (Homo sapiens) (Q6SZW1 whole entry, looked up, the tested form may be a part): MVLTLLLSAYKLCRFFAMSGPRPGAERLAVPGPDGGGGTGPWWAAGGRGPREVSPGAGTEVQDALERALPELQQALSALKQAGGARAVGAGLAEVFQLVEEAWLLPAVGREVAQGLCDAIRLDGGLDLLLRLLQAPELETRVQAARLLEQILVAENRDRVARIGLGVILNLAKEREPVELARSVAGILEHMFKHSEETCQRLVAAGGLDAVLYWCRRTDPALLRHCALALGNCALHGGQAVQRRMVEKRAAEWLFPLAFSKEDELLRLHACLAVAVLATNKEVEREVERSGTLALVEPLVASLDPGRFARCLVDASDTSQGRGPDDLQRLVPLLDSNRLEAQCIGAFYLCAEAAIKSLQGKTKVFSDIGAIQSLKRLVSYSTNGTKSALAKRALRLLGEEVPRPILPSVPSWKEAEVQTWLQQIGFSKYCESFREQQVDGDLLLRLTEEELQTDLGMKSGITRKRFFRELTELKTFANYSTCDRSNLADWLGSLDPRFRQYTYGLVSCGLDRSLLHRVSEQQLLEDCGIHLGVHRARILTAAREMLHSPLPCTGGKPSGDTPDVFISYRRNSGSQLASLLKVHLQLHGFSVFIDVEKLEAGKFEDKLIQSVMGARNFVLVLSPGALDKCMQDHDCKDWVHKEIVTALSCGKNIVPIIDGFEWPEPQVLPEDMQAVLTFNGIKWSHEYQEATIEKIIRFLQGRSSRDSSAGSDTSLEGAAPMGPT

In the case of `CN1CCN(C(=O)O[C@H]2c3nccnc3C(=O)N2c2ccc(Cl)cn2)CC1`, in assay [1], the parasite load remaining was 62.4% (inactive). Further, in assay [1], the viability (in general, a read-out of living cells in per cent, often relative to untreated cells) was found to be 93.7%. Moreover, the nuclear beta-catenin stimulation in [2] (at 10 µM) was -0.9% (inactive); in [2] (stimulation, at 2 µM), -0.8%. The insulin secretion stimulation in assay [3] was 2.3% (inactive). For the same molecule, the viability decrease in [4] was 2.2% (inactive). Moreover, in assay [5], the tube area decrease was -7.8% (inactive). The GLP1 secretion stimulation in assay [6] was -0.8% (inactive). Besides, the inhibition of viability in assay [7] was -1.1% (inactive). Also, the viability decrease (inhibition) in assay [8] is 5.5% (inactive); in assay [9], -2.6% (inactive). For the same molecule, the red/green cell ratio (normalised) in assay [10] was 0.85 (inactive). The normalised cell number in assay [10] (setting [17]) came to 1.07; in assay [10] (setting [18]), 0.91. The activity remaining in assay [11] was 110% (inactive). In addition, the fold change in [12] (stronger effect = lower value) is 0.943 (inactive) and 0.981 (inactive); in assay [12] (setting [19]) it was 1.01 and 4.25. The cell count in assay [12] (setting [20]) is 9050 and 10100; in assay [12] (setting [21]), 9590 and 10300. For the same molecule, in assay [13], the remaining NAD was 10 nM (inactive). Further, the luciferase signal in [14] was 40 AU (inactive). In addition, the z-score in assay [15] is 0.52 (inactive).
With `CC(C)c1cccc(C(C)C)c1O`, the nuclear beta-catenin stimulation in assay [2] (at 10 µM) was 1.6% (inactive); in assay [2] (stimulation, at 2 µM) it was 2.2%. Moreover, the insulin secretion stimulation in [3] was 0.6% (inactive). Moreover, the viability decrease in assay [4] was 83.9% (active). In assay [5], the tube area decrease was 31% (inactive). For the same molecule, the GLP1 secretion stimulation in [6] was -1.8% (inactive). The inhibition of viability in assay [7] was 88.2% (active). For the same molecule, the viability decrease (inhibition) was 102% (active) in assay [8] and 100% (active) in assay [9]. Further, in assay [10], the red/green cell ratio (normalised) is 1.01 (inactive). The normalised cell number in assay [10] (setting [17]) and in assay [10] (setting [18]) was 1.17 in each case. Besides, the activity remaining in assay [11] was 114% (inactive). The z-score in [16] (setting [22]) is 0.836 (inactive) and -0.252 (inactive); in assay [16] (setting [23]), -0.371 and -1.34; in assay [15], 0.08 (inactive) and -0.35 (inactive) and 0.505 (inactive). Also, the remaining NAD in assay [13] is 10 nM (inactive). For the same molecule, in [14], the luciferase signal was 40 AU (inactive).
As for `O=C(O)C(Cl)Cl`, in assay [1], the parasite load remaining was 106% (inactive). Also, in assay [1], the viability came to 113%. Besides, the nuclear beta-catenin stimulation in [2] (at 10 µM) was 1.9% (inactive); in [2] (stimulation, at 2 µM), 0%. The insulin secretion stimulation in assay [3] was -1.6% (inactive). Also, the viability decrease in assay [4] is -4.8% (inactive). In addition, the tube area decrease in assay [5] was -7.2% (inactive). Further, the GLP1 secretion stimulation in assay [6] is -2% (inactive). Moreover, in [7], the inhibition of viability is -9.3% (inactive). Further, the viability decrease (inhibition) in assay [8] was 38.4% (inactive); in assay [9], 8.5% (inactive). Moreover, the fold change in [12] (stronger effect = lower value) was 1.04 (inactive); in assay [12] (stronger effect = lower value, cell number ratio, induced over uninduced), 0.958 (inactive); in assay [12] (setting [19]), 1.82 and 1.65. The cell count in assay [12] (setting [20]) is 10400 and 8960; in assay [12] (setting [21]), 10100 and 9360. The z-score in assay [15] was 0.605 (inactive) and 0.045 (inactive).
In the case of `O=P1(NCCCl)OCCCN1CCCl` (configuration not stated), the parasite load remaining in assay [1] was 91% (inactive) and 76.7% (inactive) and 18.8% (inactive). The viability in [1] is 94% and 95.7% and 66%. The nuclear beta-catenin stimulation is 1.1% (inactive) in assay [2] (at 10 µM) and 0.8% in assay [2] (stimulation, at 2 µM). In assay [3], the insulin secretion stimulation is 2.9% (inactive). Besides, the viability decrease in assay [4] was -25.5% (inactive). Further, in assay [5], the tube area decrease is 9.8% (inactive). In addition, the GLP1 secretion stimulation in assay [6] is -0.1% (inactive). Besides, the inhibition of viability in assay [7] is 7.23% (inactive). In addition, the viability decrease (inhibition) in [8] is -16.8% (inactive); in assay [9], -5.2% (inactive). The red/green cell ratio (normalised) in assay [10] was 1.03 (inactive). In addition, the normalised cell number in [10] (setting [17]) was 1.08; in assay [10] (setting [18]), 1.11. Also, the activity remaining in [11] is 114% (inactive). Further, the z-score was -0.402 (inactive) and 0.719 (inactive) and 0.667 (inactive) in assay [16] (setting [22]); -0.0632 and -0.341 and -0.186 in [16] (setting [23]); 0.08 (inactive) in [15]. Moreover, in assay [13], the remaining NAD is 10 nM (inactive). The luciferase signal in [14] is 44 AU (inactive).
